From PubChem BioAssay (NCI) come the findings set out here.

Compounds without any hit were thinned out: in the full panel of roughly 83,000, 20% have a hit.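 Activity criterion: percent growth below 10, measured after cells in 96-well plates were exposed to a single compound concentration for 48 hours.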 Unmarked numbers belong to inactive results. Activity calls are given as the source filed them.

The test system of the experiment is HL-60(TB) leukemia. Put plainly: NCI-60 one-dose screen, 48 h (100 = growth as untreated, 0 = no growth, -100 = all killed). Particulars: 10 µM unless noted.
Regarding `c1ccc(-c2ccc(-c3ccccc3)[nH]2)cc1`, the growth is 91.2%.

On to `O=C(Nc1cccc(NC(=O)C2CCCCC2)c1)c1ccccn1`, for which the growth was 95.4%.

On to `CN(C)CCOc1nc2c3cccnc3cc(-c3cccc(Cl)c3)c2c2ncccc12`, for which the growth was -20.4% (active).

Regarding `CCN(CC)CCCNC(=O)c1ccc(N)cc1`, the growth was 76.5%.

Take `c1ccc(-c2nc(N3CCCNCC3)c3nc(-c4ccccc4)oc3n2)cc1`: the growth is -34.6% (active).

On to `COc1cc2c(cc1O)CC[C@@H]1[C@@H]2CC[C@]2(C)[C@@H](OCCN(C)C)CC[C@@H]12`, for which the growth was 87.6%.

Consider `Nc1nc(N)c2c(n1)NC(c1cccc(Nc3ccnc4cc(C(F)(F)F)ccc34)c1)CC(c1ccc(Br)cc1)=N2` (stereo not given), for which the growth was 43.1%.

With `Cc1nc2sc(C(=O)Nc3cccc4ccccc34)c(N)c2cc1C(O)c1ccccc1` (stereo not given), the growth is -55.1% (active).

With `C=CC(C)(O)CC/C=C(\CO)C(=O)OC1C(C)OC(O[C@](C)(C=C)CC/C=C(\CO)C(=O)O[C@H]2C[C@@]3(C(=O)OC4OC(CO)C(O)C(O)C4OC4OC(C)C(OC5OC(CO)C(O)C5O)C(OC5OC(CO)C(O)C(O)C5O)C4O)C(CC2(C)C)C2=CCC4[C@@]5(C)CC[C@H](OC6OC(COC7OC(C)C(O)C(O)C7OC7OCC(O)C(O)C7O)C(O)C(O)C6NC(C)=O)C(C)(C)C5CC[C@@]4(C)[C@]2(C)C[C@H]3O)C(O)C1O` (stereo not given in full), the growth was -52.5% (active).

In the case of `Nc1ccc(CC(=O)O)c(N)c1`, the growth is 102%.

In the case of `Cc1occc1-c1nnc(SCC(=O)c2ccc(NC(=O)CC(C)C)cc2)o1`, the growth was 98.3%.

Turning to `COc1cc(F)c(/C=C/c2cc(/C=C/c3cc(OC)c(OC)cc3F)on2)cc1OC`, the growth is 85.2%.

`CC(C)(C)n1cc(-c2ccnc(NCCCNS(=O)(=O)c3cccc4ccccc34)c2)c(-c2cccc(O)c2)n1`: the growth is 25.4%.

With `CNC(=O)c1cc(Oc2cccc3nc(Nc4ccc(Oc5ccccc5)cc4)ccc23)ccn1`, the growth was 87.1%.

On to `COc1cc(NC(N)=NCCC(C)(C)Oc2ccc(C(F)(F)F)cc2)ncc1C#N`, for which the growth is -51.1% (active).

Take `Clc1ccccc1/C=N\Nc1ccccn1`: the growth is 98.1%.

Take `CC[C@@H]1C(=O)N(C)c2cnc(Nc3ccc(C(=O)NC4CCC(N5CCN(CC6CC6)CC5)CC4)cc3OC)nc2N1C(C)C` (stereo not given in full): the growth is -48.5% (active).

Turning to `COc1ccc(/C=C/C=C\C(=O)c2ccc(-n3ccnc3)cc2)cc1`, the growth is 66.9%.

In the case of `C=C1C(=O)O[C@H]2[C@H]1CC/C(COC(=O)c1ccc(C(=O)O)s1)=C\CC[C@@]1(C)O[C@@H]21`, the growth was -31.4% (active).

`Clc1ccc(Cc2nc3ccccc3s2)cc1`: the growth was 98.6%.

`N#Cc1c(N)nc2c(nnn2-c2cccc(Br)c2)c1N`: the growth is 95.9%.

Regarding `Cc1cccc(NC(=O)Cn2cc(CN3CCN(c4ccnc5cc(Cl)ccc45)CC3)nn2)c1`, the growth was 89.1%.

As for `C[C@@H](N)c1ccc(C(=O)Nc2ccnc3[nH]ccc23)cc1`, the growth is 67.5%.

With `CCNc1cc(S(=O)(=O)O)ccc1C`, the growth was 93.8%.

Turning to `Nc1cc2[nH]c(=O)c3ccccc3c2cc1Br`, the growth is 125%.

With `CCCCOc1ncnc2nc[nH]c12`, the growth was 99.4%.

For the molecule `CCc1ccc(-c2ccc(=O)n(-c3ccc(S(N)(=O)=O)cc3)n2)cc1`, the growth was -4.27% (active).

`S=c1[nH]cccc1-c1nnc2n1Nc1nc3ccccc3cc1CS2`: the growth is 105%.

On to `COC(=O)C(CCC(=O)CCl)N1C(=O)c2ccccc2C1=O` (stereo not given), for which the growth is 84.5%.

Turning to `COc1ccc(/C=C2\COc3ccc(-c4ccccc4)cc3C2=O)cc1O`, the growth is -34% (active).

In the case of `C#CCOc1c(OC)cc(C(=O)/C(C)=C/c2cccc(N=[N+]=[N-])c2)cc1OC`, the growth was 1.17% (active).

`Nc1nc(-c2cccnc2)nc2c1sc(=S)n2-c1ccccc1`: the growth was 99.3%.

Take `COc1ccccc1N1CCN(CCn2c(=O)c3c(c4ccccc4n3C)n(C)c2=O)CC1`: the growth is 109%.

As for `Nc1nc(NC2CC2)cc(-c2cccc(Cl)c2Cl)n1`, the growth is 32.6%.

With `COc1cc(NC(=O)c2cncnc2Nc2ccc3c(ccn3Cc3ccccn3)c2)cc(OC)c1`, the growth was 4.49% (active).

Turning to `CCOC(=O)n1cc(C2=C(c3cn(C)c4ccccc34)COC2=O)c2ccccc21`, the growth was -23.6% (active).

In the case of `CC1=C(C/C=C(\C)CCC[C@H](C)CCC[C@H](C)CCCC(C)C)C(=O)c2ccccc2C1=O`, the growth is 105%.

For `C=CN(C(=O)N1CCN(c2cc3c(cc2F)c(=O)c(C(=O)O)cn3C2CC2)CC1)c1nc(-c2ccc(C)cc2)cs1`, the growth was -27.2% (active).

As to `CC(C)NC(=O)OCC#CCOC(=O)NC(C)C`, the growth was 95.7%.

Take `Cc1cc(SC#N)cc(C(C)(C)C)c1O`: the growth is 74.3%.
